Data taken from PubChem BioAssay (NCATS).
Inconclusive results are not listed. A call without a number means that no potency is given here. Calls of active or inactive are those of the source. The call rests on the fitted dose curve; in most records, active means well fitted inhibition curve with a large enough effect; inconclusive means small, poorly fitted or top-dose-only effect; inactive means flat fitted curve, though single readings scatter.

Assays:
Experiment in all cases: qHTS profiling for inhibitors of Plasmodium falciparum proliferation (AID 504749); further: nearly all actives have a fitted effect of over 60% in size
Settings in all cases: P. falciparum in erythrocytes, SYBR Green DNA, 72 h; series mostly up to 28.7 µM
CP194 = system: CP194
In short: (§1)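 SYBR Green fluorescence of parasite DNA, read after lysis and overnight dark incubation, measured growth over 72 h in erythrocyte culture at 0.3% parasitemia and 2.5% hematocrit. Data normalised to DMSO and 0.29 uM artemisinin, with plate-drift correction.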

CP201 = system: CP201
In short: as §1

CP203 = system: CP203
In short: as §1

CP211 = system: CP211
In short: as §1

CP215 = system: CP215
In short: as §1

CP217 = system: CP217
In short: as §1

CP237 = system: CP237
In short: as §1

CP238 = system: CP238
In short: as §1

CP250 = system: CP250
In short: as §1

CP252 = system: CP252
In short: as §1

CP256 = system: CP256
In short: as §1

CP260 = system: CP260
In short: as §1

CP262 = system: CP262
In short: as §1

CP265 = system: CP265
In short: as §1

CP266 = system: CP266
In short: as §1

CP268 = system: CP268
In short: as §1

CP286 = system: CP286
In short: as §1

CP291 = system: CP291
In short: as §1

CP247 = system: CP247
In short: as §1

CP269 = system: CP269
In short: as §1
Potency means the concentration at half of the fitted maximal effect.

| Compound | outcome (CP194) | outcome (CP201) | Potency (CP203) | outcome (CP211) | Potency (CP215) | outcome (CP217) | Potency (CP237) | Potency (CP238) | Potency (CP250) | outcome (CP252) | outcome (CP256) | Potency (CP260) | outcome (CP262) | Potency (CP265) | outcome (CP266) | Potency (CP268) | Potency (CP286) | outcome (CP291) | Potency (CP247) | outcome (CP269) |
| --- | --- | --- | --- | --- | --- | --- | --- | --- | --- | --- | --- | --- | --- | --- | --- | --- | --- | --- | --- | --- |
| CC(C)c1cc2c(cc1S(=O)(=O)O)[C@@]1(C)CCC[C@@](C)(C(=O)O)[C@@H]1CC2 | inactive | inactive | inactive | inactive | inactive | inactive | inactive | inactive | inactive | inactive | inactive | inactive | inactive | inactive | inactive | inactive | inactive | inactive | – | – |
| NNc1nnc(NN)c2ccccc12 | inactive | – | inactive | inactive | – | inactive | inactive | inactive | inactive | inactive | inactive | inactive | inactive | inactive | inactive | inactive | inactive | inactive | inactive | inactive |
| CCCCCCCCCCOc1cc2c(=O)c(C(=O)OCC)c[nH]c2cc1OCC | – | – | – | – | – | inactive | 3.5 nM (active) | 2.8 nM (active) | 0.0708 nM (active) | – | – | 3.5 nM (active) | – | – | – | 2.4 nM (active) | 3.5 nM (active) | – | 0.3 nM (active) | – |
| NC(=O)CCCCC1CCSS1 (configuration not stated) | inactive | inactive | inactive | inactive | – | inactive | – | inactive | inactive | inactive | inactive | – | inactive | inactive | inactive | inactive | inactive | inactive | inactive | inactive |
| C[C@H]1COc2c(C3(N)CC3)c(F)cc3c(=O)c(C(=O)O)cn1c23 | inactive | inactive | inactive | inactive | inactive | inactive | inactive | inactive | inactive | inactive | inactive | – | inactive | inactive | inactive | – | inactive | – | – | inactive |
| COc1ccccc1Oc1c(NS(=O)(=O)c2ccc(C(C)(C)C)cc2)nc(-c2ncccn2)nc1OCCO | inactive | inactive | inactive | inactive | – | inactive | inactive | inactive | inactive | inactive | inactive | inactive | inactive | inactive | inactive | inactive | inactive | inactive | inactive | inactive |
| COc1nccnc1NS(=O)(=O)c1ccc(N)cc1 | inactive | inactive | inactive | inactive | – | inactive | inactive | inactive | inactive | inactive | inactive | inactive | inactive | inactive | inactive | inactive | inactive | inactive | inactive | inactive |
| O=C1c2ccccc2C(=O)C1c1ccc(Br)cc1 | inactive | inactive | – | inactive | – | – | inactive | inactive | inactive | inactive | – | – | inactive | – | inactive | inactive | – | inactive | inactive | – |
| Cc1onc(-c2ccccc2)c1-c1ccc(S(N)(=O)=O)cc1 | inactive | inactive | inactive | inactive | – | inactive | inactive | inactive | inactive | inactive | inactive | inactive | inactive | inactive | inactive | inactive | inactive | inactive | inactive | inactive |
| Cc1cc(-n2nc3ccc(Cl)cc3n2)c(O)c(C(C)(C)C)c1 | inactive | inactive | inactive | inactive | inactive | – | inactive | – | – | – | – | inactive | inactive | – | inactive | inactive | inactive | inactive | – | inactive |
| CCN1CC(CCN2CCOCC2)C(c2ccccc2)(c2ccccc2)C1=O (configuration not stated) | inactive | inactive | – | inactive | inactive | inactive | – | inactive | inactive | inactive | inactive | inactive | inactive | – | inactive | inactive | inactive | inactive | inactive | inactive |
| O=C1c2cccc(O)c2C(=O)c2c(O)cccc21 | inactive | inactive | – | inactive | inactive | inactive | inactive | inactive | inactive | inactive | inactive | inactive | inactive | inactive | inactive | inactive | inactive | inactive | inactive | inactive |
| O=C(c1ccccc1)C(O)c1ccccc1 (configuration not stated) | inactive | inactive | inactive | inactive | inactive | inactive | inactive | inactive | – | inactive | inactive | inactive | inactive | inactive | inactive | inactive | inactive | – | – | inactive |
| CC(=O)OC[C@H]1O[C@@](COC(C)=O)(O[C@H]2O[C@H](COC(C)=O)[C@@H](OC(C)=O)[C@H](OC(C)=O)[C@H]2OC(C)=O)[C@@H](OC(C)=O)[C@@H]1OC(C)=O | inactive | inactive | inactive | inactive | inactive | – | inactive | – | – | – | – | inactive | inactive | inactive | inactive | inactive | inactive | inactive | – | inactive |
| Nc1c2c(nc3c1CCC3)CCCC2 | – | – | – | – | – | – | – | – | – | – | – | – | – | – | – | – | 11200 nM (active) | – | – | – |
| CCOC(=O)[C@H](CCc1ccccc1)N[C@@H](C)C(=O)N1CCC[C@H]1C(=O)O | inactive | inactive | inactive | inactive | – | inactive | inactive | inactive | inactive | inactive | inactive | inactive | inactive | inactive | inactive | inactive | inactive | inactive | inactive | inactive |
| Cc1ncc(CO)c(CN)c1O | inactive | inactive | inactive | inactive | – | inactive | inactive | inactive | inactive | inactive | inactive | inactive | – | inactive | inactive | inactive | inactive | inactive | inactive | inactive |
| CN(C/C=C/C#CC(C)(C)C)Cc1cccc2ccccc12 | inactive | inactive | inactive | inactive | inactive | inactive | – | inactive | inactive | inactive | inactive | inactive | inactive | inactive | inactive | inactive | – | inactive | inactive | inactive |
| CCCCCC(C)N (configuration not stated) | inactive | inactive | inactive | inactive | inactive | – | – | inactive | inactive | – | inactive | 10000 nM (active) | inactive | inactive | inactive | inactive | 8910 nM (active) | inactive | inactive | inactive |
| O=C1C(c2[nH]c3ccccc3c2O)=Nc2ccccc21 | inactive | inactive | – | – | – | – | – | inactive | – | inactive | inactive | inactive | inactive | inactive | inactive | – | inactive | – | – | inactive |
| CN1C[C@@H]2C[C@H]1CN2c1cc2c(cc1F)c(=O)c(C(=O)O)cn2C1CC1 | – | – | – | – | – | – | – | – | inactive | – | – | – | – | – | – | – | – | – | inactive | – |
| CC1CCN(CCCC(=O)c2ccc(F)cc2)CC1 | inactive | inactive | inactive | inactive | inactive | inactive | – | inactive | inactive | inactive | inactive | inactive | – | inactive | inactive | inactive | inactive | inactive | inactive | inactive |
| O=S1(=O)OC(c2ccc(O)cc2)(c2ccc(O)cc2)c2ccccc21 | inactive | inactive | inactive | inactive | – | inactive | inactive | inactive | inactive | inactive | inactive | inactive | inactive | inactive | inactive | inactive | inactive | inactive | inactive | inactive |
| CC(CN(C)C)C(C)(O)Cc1ccc(Cl)cc1 (configuration not stated) | – | inactive | 13500 nM (active) | – | – | inactive | 2510 nM (active) | – | – | inactive | – | – | inactive | – | inactive | – | – | – | inactive | inactive |
| Cc1c(NC(=O)c2cccnc2)c(=O)n(-c2ccccc2)n1C | inactive | inactive | inactive | inactive | – | inactive | inactive | inactive | inactive | inactive | inactive | inactive | inactive | inactive | inactive | inactive | inactive | inactive | inactive | inactive |
